Measurements reported in PubChem BioAssay (NCATS).
Records with an inconclusive call do not appear. Activity calls are given as the source filed them. Unless noted, calls come from the whole dose curve; as a rule, active = well fitted curve in the direction sought with a large enough effect; inconclusive = small, poorly fitted or top-dose-only effect, or another doubt; inactive = no such curve, though single readings can be large; an effect the other way counts as inactive or inconclusive.

Assays:
[1] = Cell Viability - BJ (AID 421; calls by dose curve;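 note: potency is the fitted concentration of half-maximal effect; cells exposed to compound for 40 hours at 37 °C before readout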); conditions: BJ fibroblast viability, qHTS
In short: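 Normal human BJ foreskin fibroblasts, 1500/well in complete medium, treated 40 hr at 37 °C. Cellular ATP by CellTiter-Glo luminescence; normalized to DMSO and 100 uM tamoxifen, AC50 from Hill fit.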

[2] = Cell Viability - Jurkat (AID 426;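 active = dose-dependent loss of cell ATP signal giving a full or clear fitted curve, ranked by lower potency value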; note: potency is the fitted concentration of half-maximal effect); conditions: qHTS
In short: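 qHTS, 1536-well; Jurkat E6-1, 5000 cells/well, complete medium; cpd 40 hr, 37 °C; CellTiter-Glo 20 min RT; luminescence. AC50 by Hill fit.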

[3] = Cell Viability - Hek293 (AID 427;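 active = compounds whose dose-response curve shows a full or clear partial loss of cell viability, called from curve shape rather than a numeric limit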;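 note: potency is the fitted concentration of half-maximal effect; cells exposed to compound for 40 hours at 37 °C before reading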); conditions: qHTS
In short: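 HEK293 cells in complete medium were exposed to compound for 40 hr at 37 °C, then cellular ATP was read by CellTiter-Glo luminescence. Data were normalized to DMSO (basal) and 100 uM tamoxifen (100% inhibition), and AC50 came from Hill fits.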

[4] = Cell Viability - MRC5 (AID 434; calls by dose curve;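 note: potency is the fitted concentration of half-maximal effect; potency reflects cytotoxicity seen as loss of intracellular ATP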); conditions: MRC5 lung fibroblast viability, qHTS
In short: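 MRC5 normal human lung fibroblasts, 1500 cells/well, exposed to compound for 40 hr at 37 C. Cellular ATP was read by CellTiter-Glo luminescence; data normalized to DMSO and 100 uM tamoxifen, with AC50 from Hill fits.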

[5] = Cell Viability - SK-N-SH (AID 435; calls by dose curve;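 note: potency is the fitted concentration of half-maximal effect; compound exposure lasted 40 h at 37 °C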); conditions: SK-N-SH neuroblastoma cell viability qHTS
In short: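 Cells seeded at 1500 per well and incubated 5 hr at 37 °C. Compound added, then 40 hr at 37 °C. CellTiter-Glo added, 20 min at room temperature, luminescence read.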

[6] = biological target: Mitogen-activated protein kinase 10 (Mus musculus) (UniProt Q61831); test: JNK3 AlphaScreen Assay (AID 530; active = well fitted curve in either direction with a large enough effect, not every such curve was filed as active;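 note: kinase came from lysate of stimulated human HepG2 cells; signal reports phosphorylation of biotinylated GST-cJun 1-79 at Ser73 with 10 µM ATP; % is set by controls: 0 for no effect and ±100 for the full control effect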); conditions: JNK3 lysate, c-Jun phosphorylation; series mostly up to 57.1 µM
In short: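 Pre-activated (IL-1β/TNFα) JNK3 in HepG2 lysates phosphorylates biotin-GST-cJun(1-79), 10 uM ATP; anti-phospho-cJun(Ser73) AlphaScreen read at room temperature, pH 7.6 Tris buffer. Compounds pre-incubated 15 min as titrations.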

[7] = Cell Viability - N2a (AID 540); conditions: N2a mouse neuroblastoma cell viability; activity change, negative = cytotoxicity: at 92.2 µM (top of the series);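 note: plate controls were DMSO alone for no effect and tamoxifen control for full effect; nearly all actives have a fitted effect of over 45% in size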
In short: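 Luminescent ATP signal (CellTiter-Glo, 20 min at room temperature) served as the viability read-out after N2a cells were treated with compounds for 40 hours at 37 °C. Concentration-response data were fitted to the Hill equation for AC50.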

[8] = Cell Viability - NIH 3T3 (AID 541); conditions: NIH 3T3 cell viability, qHTS; activity change, negative = cytotoxicity: at 92.2 µM (top of the series);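 note: plate controls were DMSO alone for no effect and tamoxifen positive control for full effect; nearly all actives have a fitted effect of over 25% in size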
In short: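 Luminescent ATP signal (CellTiter-Glo) served as the viability read-out after NIH 3T3 cells were exposed to compounds over a concentration range for 40 hr at 37 °C. Hill-equation modelling of concentration-response data gave AC50.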

[9] = Cell Viability - HUV-EC-C (AID 542); conditions: HUV-EC-C endothelial cell viability, qHTS; series mostly up to 92.2 µM; note: % is set by controls: 0 for no effect and ±100 for the full control effect; nearly all actives have a fitted effect of over 35% in size
In short: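 qHTS cytotoxicity: HUV-EC-C, 1000 cells/well, 5 hr settle, compound 40 hr 37 °C, CellTiter-Glo, luminescence. AC50 via Hill equation.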

[10] = Cell Viability - H-4-II-E (AID 543); conditions: H-4-II-E rat hepatoma viability; series mostly up to 92.2 µM; note: % is set by controls: 0 for no effect and ±100 for the full control effect; nearly all actives have a fitted effect of over 35% in size
In short: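 Luminescent ATP signal (CellTiter-Glo) served as the viability read-out, with cytotoxicity seen as a concentration-dependent ATP drop. Cells were treated for 40 hours in complete medium. AC50 values derive from Hill-equation modelling.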

[11] = Cell Viability - SH-SY5Y (AID 544); conditions: SH-SY5Y neuroblastoma cell viability; viability change, negative = cytotoxic: at 92.2 µM (top of the series); note: nearly all actives have a fitted effect of over 55% in size
In short: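 Luminescent ATP read-out (CellTiter-Glo) measures loss of viable SH-SY5Y neuroblastoma cells after 40 hr compound exposure at 37 °C. AC50 values derive from standard Hill modelling of qHTS concentration-response data.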

[12] = Cell Viability - Renal Proximal Tubule (AID 545); conditions: renal proximal tubule cells viability, primary cells of rat origin; series mostly up to 91.7 µM; note: nearly all actives have a fitted effect of over 40% in size
In short: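 Cytotoxicity is scored as a concentration-dependent drop in cellular ATP in primary rat renal proximal tubule cells exposed for 40 hr. AC50 derives from Hill modelling.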

[13] = Cell Viability - Mesenchymal (AID 546); conditions: mesenchymal cells viability, qHTS; series mostly up to 91.7 µM;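 note: cells exposed to compound for 40 hours before reading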
In short: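 Human kidney mesenchymal cells from normal renal glomeruli, 1000 cells/well, rested 5 hr at 37 °C, then treated 40 hr at 37 °C in complete medium. Cellular ATP read by CellTiter-Glo luminescence; AC50 from Hill-equation fits.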

[14] = Cellular Toxicity (caspase-3) HepG2 (AID 654); conditions: HepG2 caspase-3 activation, luminescence; series mostly up to 92.2 µM;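 note: cells exposed to compound for 16 hours before reading; 0% = DMSO alone and 100% = caspase signal from 100 µM tamoxifen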
In short: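 Cells plated 5 hr at 37 °C, compound added, incubated 16 hr at 37 °C. Caspase-Glo 3/7 reagent followed, 20 min at room temperature, then luminescence read. Activation scored as signal increase; AC50 from Hill fit.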

[15] = Cellular Toxicity (caspase-3) Jurkat (AID 655); conditions: Jurkat caspase-3 activation, luminescence; caspase-3 activation: at 92.2 µM (top of the series), DMSO = 0%, tamoxifen = 100%;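 note: cells exposed to compound for 16 h at 37 °C before reading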
In short: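 Caspase 3/7 activation is scored as increased luminescence in Jurkat cells cultured with compound for 16 hours in complete medium. AC50 values come from Hill fits of qHTS concentration-response data normalized to DMSO and 100 uM tamoxifen controls.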

[16] = Cellular Toxicity (caspase-3) HUV-EC-C (AID 656); conditions: HUV-EC-C cells, caspase-3 activation (apoptosis), vehicle = 0, 100 µM tamoxifen = 100%; series mostly up to 92.2 µM;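 note: cells exposed to compound for 16 h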
In short: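 Read-out: luminescence proportional to caspase 3/7 activity, measured 20 min after adding Caspase-Glo 3/7 reagent. Cells (HUV-EC-C) had received compound for 16 hr at 37°C. Increases relative to DMSO and 100 uM tamoxifen gave concentration-response AC50 values.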

[17] = Cellular Toxicity (caspase-3) SHSY5Y (AID 657); conditions: SH-SY5Y caspase-3 activation, DMSO zero, 10 µM staurosporine = 100%; series mostly up to 91.7 µM;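 note: cells exposed to compound for 16 hours at 37 °C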
In short: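 Cells plated and incubated 5 h at 37 °C, dosed over a concentration range, incubated 16 h, then given Caspase-Glo 3/7 reagent for 1 h at room temperature before luminescence reading. Staurosporine (10 uM) defined full stimulation.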

[18] = Cellular Toxicity (caspase-3) BJ (AID 658); conditions: BJ fibroblasts, luminescence, normalized: DMSO 0%, staurosporine 100%; series mostly up to 91.7 µM
In short: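 BJ human foreskin fibroblasts, 1000 cells/well, treated 16 hours at 37 °C in complete medium; caspase 3/7 activity by Caspase-Glo luminescence after 1 hr at room temperature. Normalized to DMSO and 10 uM staurosporine; AC50 from Hill fits.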

[19] = Cellular Toxicity (caspase-3) MRC-5 (AID 659); conditions: MRC-5 cells, luminescence, normalized: DMSO 0%, 10 µM staurosporine 100%; series mostly up to 91.7 µM;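 note: cells exposed to compound for 16 h at 37 °C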
In short: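 MRC-5 human normal lung fibroblasts, 1500 cells/well, treated 16 h at 37 °C in complete medium. Caspase 3/7 measured by Caspase-Glo luminescence after 1 h at room temperature. Normalized to DMSO and 10 uM staurosporine; AC50 from Hill fit.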

[20] = Cell Viability - HepG2 (AID 433; calls by dose curve;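 note: potency is the fitted concentration of half-maximal effect; potency for ATP loss meaning cytotoxicity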); conditions: qHTS
In short: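 Cytotoxicity is scored as loss of intracellular ATP in HepG2 cells exposed to compounds for 40 h. Concentration-response curves, normalized to DMSO and 100 uM tamoxifen, give AC50 values.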

S=C([S-])NCCNC(=S)[S-].[Zn+2]
inactive: Potency [1] > 92 µM | Potency [2] > 92 µM | Potency [3] > 92 µM | Potency [4] > 92 µM | Potency [5] > 92 µM | outcome [6] | activity change, negative = cytotoxicity [7] -5.49% | Potency [8] | Potency [9] | Potency [10] | Potency [11] | Potency [12] | Potency [13] | Potency [14] | caspase-3 activation [15] 5.46% | outcome [16] | outcome [17] | outcome [18] | outcome [19]

C[C@@H]1O[C@@H](O[C@@H]2[C@@H](O)[C@H](OCCc3ccc(O)c(O)c3)O[C@H](CO[C@@H]3O[C@H](CO)[C@@H](O)[C@H](O)[C@H]3O)[C@H]2OC(=O)/C=C/c2ccc(O)c(O)c2)[C@H](O)[C@H](O)[C@H]1O
inactive: Potency [1] > 92 µM | Potency [2] > 92 µM | Potency [3] > 92 µM | Potency [4] > 92 µM | Potency [5] > 92 µM | outcome [6] | activity change, negative = cytotoxicity [7] -12.1% | Potency [8] | Potency [10] | Potency [11] | Potency [12] | Potency [14] | caspase-3 activation [15] -3.29% | outcome [16] | outcome [17] | outcome [18] | outcome [19]

CC(C)=C1CCC(C)CC1=O (stereo not given)
inactive: Potency [1] > 92 µM | Potency [2] > 92 µM | Potency [3] > 92 µM | Potency [4] > 92 µM | Potency [5] > 92 µM | outcome [6] | activity change, negative = cytotoxicity [7] -3.2% | Potency [8] | Potency [9] | Potency [10] | Potency [11] | Potency [13] | Potency [14] | caspase-3 activation [15] -1.31% | outcome [16] | outcome [17] | outcome [18] | outcome [19]

Nc1ccc([N+](=O)[O-])c(N)c1
inactive: Potency [1] > 92 µM | Potency [2] > 92 µM | Potency [3] > 92 µM | Potency [20] > 92 µM | Potency [5] > 92 µM | outcome [6] | Potency [8] | Potency [9] | Potency [10] | Potency [11] | Potency [12] | Potency [13] | Potency [14] | caspase-3 activation [15] 0.952% | outcome [16] | outcome [17] | outcome [18] | outcome [19]

Cc1ccc(Cl)cc1
inactive: Potency [1] > 92 µM | Potency [2] > 92 µM | Potency [3] > 92 µM | Potency [4] > 92 µM | Potency [5] > 92 µM | outcome [6] | activity change, negative = cytotoxicity [7] 1.61% | Potency [8] | Potency [9] | Potency [10] | Potency [11] | Potency [12] | Potency [14] | caspase-3 activation [15] 1.47% | outcome [16] | outcome [17] | outcome [18] | outcome [19]

FC(F)(F)c1cccc(Cl)c1
inactive: Potency [1] > 92 µM | Potency [2] > 92 µM | Potency [3] > 92 µM | Potency [4] > 92 µM | Potency [5] > 92 µM | outcome [6] | activity change, negative = cytotoxicity [7] -8.83% | Potency [8] | Potency [9] | Potency [10] | Potency [11] | Potency [12] | Potency [13] | Potency [14] | caspase-3 activation [15] -0.146% | outcome [16] | outcome [18] | outcome [19]

CCc1ccccc1O
inactive: Potency [1] > 92 µM | Potency [2] > 92 µM | Potency [3] > 92 µM | Potency [4] > 92 µM | Potency [5] > 92 µM | outcome [6] | activity change, negative = cytotoxicity [7] 2.33% | Potency [8] | Potency [10] | Potency [11] | Potency [12] | Potency [13] | Potency [14] | caspase-3 activation [15] 0.741% | outcome [16] | outcome [17] | outcome [19]

c1ccc(Nc2ccccc2)cc1
inactive: Potency [1] > 92 µM | Potency [2] > 92 µM | Potency [3] > 92 µM | Potency [4] > 92 µM | Potency [5] > 92 µM | outcome [6] | activity change, negative = cytotoxicity [7] -5.87% | Potency [8] | Potency [9] | Potency [10] | Potency [11] | Potency [12] | Potency [13] | Potency [14] | caspase-3 activation [15] 1.36% | outcome [16] | outcome [17] | outcome [18] | outcome [19]

c1ccc2[nH]cnc2c1
inactive: Potency [1] > 92 µM | Potency [2] > 92 µM | Potency [3] > 92 µM | Potency [4] > 92 µM | Potency [5] > 92 µM | outcome [6] | activity change, negative = cytotoxicity [7] -1.37% | Potency [8] | Potency [9] | Potency [10] | Potency [11] | Potency [12] | Potency [13] | Potency [14] | caspase-3 activation [15] 1.18% | outcome [16] | outcome [17] | outcome [18] | outcome [19]

C=CCCCCCCC=C
inactive: Potency [1] > 92 µM | Potency [2] > 92 µM | Potency [3] > 92 µM | Potency [4] > 92 µM | Potency [5] > 92 µM | outcome [6] | activity change, negative = cytotoxicity [7] -4.21% | Potency [8] | Potency [10] | Potency [11] | Potency [12] | Potency [13] | Potency [14] | caspase-3 activation [15] 2.57% | outcome [16] | outcome [17] | outcome [18] | outcome [19]

CCOc1cccc(N)c1
inactive: Potency [1] > 92 µM | Potency [2] > 92 µM | Potency [3] > 92 µM | Potency [5] > 92 µM | outcome [6] | activity change, negative = cytotoxicity [7] 4.96% | Potency [8] | Potency [9] | Potency [10] | Potency [11] | Potency [12] | Potency [14] | caspase-3 activation [15] -1.1% | outcome [16] | outcome [17] | outcome [18] | outcome [19]

FC(F)(F)c1ccccc1Cl
inactive: Potency [1] > 92 µM | Potency [2] > 92 µM | Potency [3] > 92 µM | Potency [4] > 92 µM | outcome [6] | activity change, negative = cytotoxicity [7] -3.42% | Potency [8] | Potency [9] | Potency [10] | Potency [11] | Potency [13] | Potency [14] | caspase-3 activation [15] 2.68% | outcome [16] | outcome [17] | outcome [18] | outcome [19]
